Reference: PubChem BioAssay AID488969 (Vanderbilt High Throughput Screening Facility, 2010)
In all, about 110,000 compounds were measured (“z-score”: median about -0.1, highest 2% from about 2 on). The sample holds the highest values, similar compounds and a random draw of the others, so the mix is not that of the screen. Active and inactive are the calls of the source.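 The calls were made as follows: active = z-score in the third read window above 3 or below -3; inactive = the rest.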

Biological target: Metabotropic glutamate receptor 8 (Rattus norvegicus) (UniProt P70579)
Experiment: rat mGluR8 modulators via GIRK flux, primary screen, cell-based, thallium flux, HTS (AID 488969)
Details: HEK293 rat mGluR8, GIRK (G protein-gated inwardly rectifying potassium channel) thallium flux, FluoZin2; at 10 µM; stronger effect = higher value; submaximal glutamate (EC20) added with thallium

Sequence of Metabotropic glutamate receptor 8 (Rattus norvegicus) (P70579 whole entry, looked up): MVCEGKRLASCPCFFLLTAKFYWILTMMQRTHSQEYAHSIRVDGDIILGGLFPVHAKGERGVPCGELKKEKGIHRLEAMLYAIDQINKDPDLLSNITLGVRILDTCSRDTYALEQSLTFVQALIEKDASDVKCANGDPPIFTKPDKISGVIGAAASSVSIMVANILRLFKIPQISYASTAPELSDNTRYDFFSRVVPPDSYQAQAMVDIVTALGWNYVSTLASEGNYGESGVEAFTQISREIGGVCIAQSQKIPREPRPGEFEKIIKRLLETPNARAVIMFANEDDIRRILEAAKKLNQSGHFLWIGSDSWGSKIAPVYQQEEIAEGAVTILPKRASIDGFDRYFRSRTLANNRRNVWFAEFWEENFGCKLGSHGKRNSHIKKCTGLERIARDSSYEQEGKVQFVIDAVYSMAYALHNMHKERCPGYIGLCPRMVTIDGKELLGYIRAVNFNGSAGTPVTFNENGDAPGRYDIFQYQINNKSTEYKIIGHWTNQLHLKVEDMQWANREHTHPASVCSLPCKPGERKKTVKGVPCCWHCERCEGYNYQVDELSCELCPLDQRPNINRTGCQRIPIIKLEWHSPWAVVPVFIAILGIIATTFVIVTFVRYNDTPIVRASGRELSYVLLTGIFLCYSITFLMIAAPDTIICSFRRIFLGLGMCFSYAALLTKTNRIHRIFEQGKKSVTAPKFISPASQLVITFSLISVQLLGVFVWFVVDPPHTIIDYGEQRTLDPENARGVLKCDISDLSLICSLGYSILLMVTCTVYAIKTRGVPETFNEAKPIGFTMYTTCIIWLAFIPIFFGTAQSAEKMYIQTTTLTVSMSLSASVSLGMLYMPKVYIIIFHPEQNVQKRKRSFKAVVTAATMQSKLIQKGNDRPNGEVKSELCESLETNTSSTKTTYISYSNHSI

Structure (SMILES)	z-score
CCOC(=O)c1c(CN2CCN(Cc3ccccc3)CC2)n(C)c2cc(Br)c(OC)cc12	0.132
Cn1c(SCC(=O)NC(C)(C)C)nc(O)cc1=O	-0.0162
CCN(c1ccccc1)S(=O)(=O)c1ccc(NC(=S)NC(=O)c2cccs2)cc1	2.75
CN1CCN(C2=CC(=O)OC23CCCCC3)CC1	0.371
Cc1ccc(C(=O)N/N=C2\SCC(=O)N2c2cc(C)ccc2C)cc1	-0.396
O=C(COC(=O)Cc1ccc(Cl)cc1Cl)NCCC1=CCCCC1	-1.17
Cc1cc(N2CCOCC2)nc2ccc(NC(=O)CCC(=O)N3CCCC(C)C3)cc12 (centres undefined)	2.7
CCC(C)c1c(O)nc(SCC(=O)N2CCOCC2)[nH]c1=O (centres undefined)	2.93
CCn1c(SCC(=O)NC(=O)NCc2ccco2)nc2sc(C)c(C)c2c1=O	3.05 (active)
O=c1c2ccccc2[nH]c(=S)n1CCN1CCN(Cc2ccccc2)CC1	7.91 (active)
CCCCSc1nnc(-c2cc3c(C(F)(F)F)nn(C)c3s2)n1C	-0.355
COc1ccc(C(=O)COC(=O)CNC(=O)c2cc(OC)cc(OC)c2)cc1	-0.208
CCN1C(=O)CC(N2CCN(c3ccc(C(=O)c4ccccc4)cc3)CC2)C1=O (centres undefined)	-0.153
O=C(N/N=C/c1c[nH]c2ccccc12)C1CC1(c1ccccc1)c1ccccc1 (centres undefined)	-0.618
Cc1ccc(/C=C(\NC(=O)c2ccc(C)cc2)c2nc(=S)[nH][nH]2)cc1	0.31
COc1ccc(/C=N/Nc2snc(SC)c2C#N)cc1OC	0.407
Cc1ccc(CNc2oc(-c3ccco3)nc2C#N)cc1	-0.32
CCOC(=O)c1ccc(Nc2ncnc3ccc(C)cc23)cc1	-0.372
COC(=O)c1cccc(NC(=O)CSc2nnc(COc3ccccc3)n2C)c1	-0.736
CS(=O)(=O)N(CC(=O)Nc1ccc(F)c(F)c1)c1cccc([N+](=O)[O-])c1	0.348
O=C(Nc1cccc(-c2cc3ccccc3oc2=O)c1)c1ccc(Br)o1	-0.101
Cn1sc(NC(=O)c2ccc(Cl)cc2)nc1=O	0.266

Structure (SMILES)	z-score
CCCOc1ccc(C(=O)NNC(=S)NC(=O)c2cc(-c3ccccc3)nc3ccccc23)cc1	0.558
COc1ccc(Cn2c(-c3ccco3)nc3oc4ccccc4c(=O)c3c2=O)cc1	0.403
CC1CCN(CCCCOc2ccccc2Br)CC1	-0.0355
O=C(O)[C@H]1CCCC[C@H]1C(=O)NCCc1ccccc1	0.402
C/C(=N\NC(=O)c1ccccc1)c1nc2ccccc2n1C	3.71 (active)
CC1=CC(c2ccccc2)n2nc(N3C(=O)C4CC=CCC4C3=O)nc2N1 (centres undefined)	-0.783
Cc1c(C#N)c2ncn(Cc3ccccc3)c(=O)c2n1-c1ccccc1	-0.85
COC(=O)c1ccc2c(=O)n(CCO)c(=S)[nH]c2c1	0.000255
Cc1nnc(SCc2ccc(F)cc2Cl)s1	-0.295
CN(C)[C@@H]1CCC[C@H]1OC(=O)C(c1ccccc1)c1ccccc1	-1.41
O=C(C1CCCCC1)N1CCCC(c2nc3c(nnn3Cc3ccccc3)c(=O)[nH]2)C1 (centres undefined)	2.1
O=C(/C=C/c1ccccc1)C1C(=O)c2ccccc2C1=O	4.21 (active)
O=C(NNC(=O)C1CCN(Cc2ccccc2)CC1)c1cccc(Cl)c1	0.0829
COc1ccc2cc3cc(C(=O)Nc4cc(OC)c(OC)c(OC)c4)oc3nc2c1	-0.255
CCCCn1nc2cc(C(=O)NCCc3ccc(C)cc3)ccc2c1OCC	-0.356
CC1=NN(C(=O)COc2ccccc2C)C(O)(c2ccc(Cl)cc2)C1 (centres undefined)	-0.867
Oc1ccc(CNc2ccccc2)c2cccnc12	0.0879
Cc1ccc2c(c1)c1c(n2CC(O)Cn2c(C)nc3ccccc32)CCCC1 (centres undefined)	-0.427
CCn1c(-c2csc3c2CCCC3)n[nH]c1=S	-0.181
O=C(CN1CCOCCOCCOCC1)Nc1ccccc1	0.274
C=CCn1cc([N+](=O)[O-])nc1C	-0.339
CCCOc1ccccc1Nc1nnc(C)c(=O)[nH]1	0.409

Structure (SMILES)	z-score
O=C(NCc1ccccc1)/C(=N\O)c1ccccc1	0.503
CCn1c2ccccc2c2nnc(SCC(=O)OCN3C(=O)c4ccccc4C3=O)nc21	-0.087
Cc1cc(C)c(NC(=O)C2CCCN2C(=O)NC2CCCCC2)c(C)c1 (centres undefined)	1.35
S=C(Nc1ccccc1Cl)Nc1ccc(Cl)cc1Cl	5.05 (active)
O=C(NCc1cccnc1)c1ccccc1[N+](=O)[O-]	-0.0931
CC12CC(NC(=O)N1c1cccc(C(=O)N3CCN(c4ccccc4)CC3)c1)c1ccccc1O2 (centres undefined)	-0.354
S=C(NCc1ccco1)Nc1ccc(N2CCOCC2)cc1	-0.00184
COC(=O)C1(S(=O)(=O)c2cc(Br)cc3c2N(C(C)=O)CC3)CC1	-0.117
C=CCc1c(C)nc(C)nc1N/N=C/c1ccccc1O	2.25
O=C(CSc1ccc2nnc(-c3ccc(Cl)cc3)n2n1)N1CCCc2ccccc21	0.00121
Cc1cccc(N(C(=O)c2csnn2)C(C(=O)NC(C)(C)C)c2ccncc2)c1 (centres undefined)	-0.134
CC(C)(C)Cc1nc(-c2ccc(Cl)cc2)no1	0.892
Cc1cc(N2CCOCC2)n2nc(C)c(-c3ccccc3)c2n1	4.01 (active)
CCSC(=O)NC12CC3CC(CC(C3)C1)C2	-0.316
O=C(NCCCn1ccnc1)Nc1ccc(Cl)c(Cl)c1	3.92 (active)
c1ccc(CSc2nnnn2-c2ccccc2)cc1	-0.542
Cc1cccc(C)c1NC1=NC(=S)N(c2ccc(N(C)C)cc2)C1(C)C	1.87
O=C(NCC1CCCO1)C(c1cccs1)N(C(=O)c1ccc(-c2ccccc2)[nH]1)C1CCCC1 (centres undefined)	-0.0712
COc1ccc(OCc2nc3ccc(S(=O)(=O)Nc4ccccc4Cl)cc3[nH]2)cc1	-0.822
O=c1[nH]c2ccccc2c(=O)n1Cc1ccccc1	0.345
Cc1cc2c(C)nc3ccccc3c2o1	-0.371
COC(=O)c1ccccc1NC(=S)NC(NC(=O)COc1ccccc1)C(Cl)(Cl)Cl (centres undefined)	-0.203

Structure (SMILES)	z-score
CC1(C)C(C#N)=C(N)OC2=C1C(=O)CCC2	0.297
S=C(Nc1ccc(Oc2ccccc2)cc1)NC1CCCCCC1	0.425
Cc1ccc(OCCSc2nnc(-c3ccncc3)n2C)cc1	-0.157
O=C(Nc1ccc(Cl)cc1)NC1CCCCC1	0.269
Cc1ccnc2nc(C(=O)Nc3nnc(CC(C)C)s3)nn12	-0.0103
COC(=O)c1ccccc1NC(=O)C1CC(c2ccccc2O)=NO1 (centres undefined)	2.57
Cc1cccc(-c2nc(=S)c3c(n2Cc2ccco2)CCCC3)c1	0.581
CN(C(=O)COC(=O)c1ccccc1SCC(=O)NC1CCCCCCC1)C1CCS(=O)(=O)C1 (centres undefined)	-0.32
CCOC(=O)C1CCCN(C(=O)c2ccco2)C1 (centres undefined)	0.661
O=C(Nc1ccccc1Sc1ccccc1)C1CCCO1 (centres undefined)	-0.775
COC(=O)COc1ccc(S(=O)(=O)Nc2ccc3c(c2)OCO3)cc1	-0.955
Cc1ccc2c(Cl)cc(Cl)c(OCC(=O)Nc3cc(S(=O)(=O)N(C)C)ccc3C)c2n1	-0.0675
N#Cc1cccc(Oc2ccc(-c3cnc4ccccc4n3)cc2)c1C#N	0.258
C/C(=N\NC(=O)c1ccco1)c1cc2ccccc2o1	0.664
Cc1cccc(Nc2nc(N)c([N+](=O)[O-])c(NCc3ccco3)n2)c1	2.38
COc1cc(/C=N\NC(=O)c2ccc(=O)[nH]n2)cc(OC)c1OC	0.00269
COc1ccc(CN2C(=O)c3ccccc3C(/C=N\OCc3ccc(C)cc3)C2=O)cc1 (centres undefined)	2.42
CC1=NNC(=O)C1CCC(=O)N/N=C/C(Br)=C/c1ccccc1 (centres undefined)	-0.0952
Cc1ccc2nc3sc(C(=O)Nc4c(C)[nH]c(=O)[nH]c4=O)c(N)c3cc2c1	-0.158
COc1ccc(NC(=O)CN2C(=O)C(C)Oc3ccccc32)cc1 (centres undefined)	-0.12
Cn1c(C(=O)NCCCN2CCN(c3ccccc3F)CC2)cc2c(=O)[nH]c3ccccc3c21	-0.0771
Cn1nc(C(F)(F)F)c2cc(NC(=O)OCc3ccc(F)cc3)sc21	9.32 (active)

Structure (SMILES)	z-score
Cc1ccc(-n2c(Cc3cccn3C)nnc2SCC(=O)N2CCN(c3ccccc3)CC2)cc1	-0.835
CCCOc1ccc(OCC(=O)c2[nH]c(C)c(C(C)=O)c2C)cc1	0.149
Cn1cccc1Cc1nnc(SCC(=O)N2CCOCC2)n1-c1ccc(F)cc1	-0.171
CC(C)NC(=S)Nc1cccc2cnccc12	-0.271
COc1cccc(-c2nnc(NC(=O)C(C)C)o2)c1	0.295
Cc1cccc(C)c1OCC(=O)NCc1nnc(SCC(=O)NC2CCCCC2C)n1C (centres undefined)	-0.0497
COc1cccc2c1OC[C@@H](CO)[C@H]2N(C)C(=O)Nc1ccccc1	6.33 (active)
CCc1ccccc1N(CC)C(=O)CCc1nc(-c2ccc(C)cc2)no1	-0.0345
O=C1CSC(=Nc2ccccc2)N1	-0.108
CCOC(=O)N1CCN(C(=O)CSc2ncnc3ccccc23)CC1	3.04 (active)
Cc1ccc(-c2noc(CCC(=O)NCCN3CCN(Cc4ccccc4)CC3)n2)cc1	-0.696
Oc1oc(-c2cccc3ccccc23)nc1/C=N/c1nccs1	7.77 (active)
Cc1ccc(S(=O)(=O)NC(CC(=O)N2CCc3ccccc32)c2ccco2)cc1 (centres undefined)	-0.465
Cc1cccc(NC(=O)c2sccc2-n2cccc2)c1C	-0.81
O=c1oc2ccccc2c(N2CCCC2)c1CN1CCCC1	-0.557
Cc1cc(C(=O)CSc2nnc(-c3cccnc3)n2-c2ccccc2)c(C)n1CC1CCCO1 (centres undefined)	-0.185
FC(F)(F)c1cccc(NC(=S)NCc2ccccc2)c1	5.63 (active)
Cc1[nH]n(-c2ccccc2)c(=O)c1/C=N/c1ccccn1	2.61
Cc1ccc(NC(=O)COC(=O)CCC(=O)c2ccc(Cl)cc2)cc1S(=O)(=O)N(C)C	3.92 (active)
CN1CCc2c(sc(N)c2C(N)=O)C1	-0.167
COc1ccc(Cc2c(N)nc(N)nc2N)cc1	-0.264
